According to the supplement of paper PMC10849652:
Targets with a hit are over-represented here; the source holds about 7,900 in all. About 0.6% of all pairs of compound and target were hits. Values without a mark were called inactive.

What was measured:
Assay in all cases: log2 fold change, soluble protein after heating vs DMSO (PISA); higher = thermal stabilisation; K562 cells, 10 uM, 30 min; active = over 0.2 and 3.5 SD of the protein, either way, in both replicates (recomputed)
[1] = compound: CC1=C(C=C(C=C1)NC(=O)C2=CC(=CC=C2)C(C)(C)C#N)NC3=CC4=C(C=C3)N=CN(C4=O)C
In short: (§1)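 Quantification of soluble protein used TMTpro 16plex LC-MS/MS, with channel sums equalised. Samples were the supernatant after 21,000xg for 90 min of pooled aliquots from K562 cells (2×10^6 cells/mL) treated with 10 μM compound for 30 min, heated for 3 min over 48°C-58°C, and extracted in PBS with 0.5% NP-40 at 4°C. Values, from duplicates, describe thermal stability against control samples on a log2 fold-change scale.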

[2] = compound: CC1=C(C=C(C=C1)NC(=O)C2=CC(=CC=C2)N(C)C)NC(=O)C3=CC=C(C=C3)O
In short: as §1

[3] = compound: CC1=CC=C(C=C1)SC2=C3C=C(SC3=CN=C2)C(=O)N
In short: as §1

[4] = compound: CC1=NC(=CC=C1)C2=C(N=C(N2)C(C)(C)C)C3=CC4=NC=CN=C4C=C3
In short: as §1

Nexturastat A = compound: CCCCN(Cc1ccc(C(=O)NO)cc1)C(=O)Nc1ccccc1 [Nexturastat A]
In short: as §1

vemurafenib = compound: CCCS(=O)(=O)Nc1ccc(F)c(C(=O)c2c[nH]c3ncc(-c4ccc(Cl)cc4)cc23)c1F [vemurafenib]
In short: as §1

[5] = compound: CCCS(=O)(=O)Nc1ccc(F)c(C(=O)c2c[nH]c3ncc(Cl)cc23)c1F
In short: as §1

[6] = compound: CCCc1cc(C)[nH]c(=O)c1CNC(=O)c1cc(-c2ccnc(N3CCN(C)CC3)c2)cc2c1cnn2C(C)C
In short: as §1

givinostat = compound: CCN(CC)Cc1ccc2cc(COC(=O)Nc3ccc(C(=O)NO)cc3)ccc2c1 [givinostat]
In short: as §1

barasertib = compound: CCN(CCCOc1ccc2c(Nc3cc(CC(=O)Nc4cccc(F)c4)[nH]n3)ncnc2c1)CCOP(=O)(O)O [barasertib]
In short: as §1

[7] = compound: CC[C@@H]1C(=O)N(C)c2cnc(Nc3ccc(C(=O)NC4CCN(C)CC4)cc3OC)nc2N1C1CCCC1
In short: as §1

volasertib = compound: CC[C@@H]1C(=O)N(C)c2cnc(Nc3ccc(C(=O)N[C@H]4CC[C@H](N5CCN(CC6CC6)CC5)CC4)cc3OC)nc2N1C(C)C [volasertib]
In short: as §1

[8] = compound: CC[C@H](C)N1C=C(C2=C(C=C(C=C21)C3=CN=C(C=C3)N4CCNCC4)C(=O)NCC5=C(C=C(NC5=O)C)C)C
In short: as §1

epoxomicin = compound: CC[C@H](C)[C@@H](C(=O)N[C@@H]([C@@H](C)O)C(=O)N[C@@H](CC(C)C)C(=O)[C@]1(CO1)C)NC(=O)[C@H]([C@@H](C)CC)N(C)C(=O)C [epoxomicin]
In short: as §1

[9] = compound: CCn1c(C(=O)N(C2CC2)C2CC2)cc2c3c(ncn3C)c(Nc3cc(C)n(C)n3)nc21
In short: as §1

[10] = compound: CCn1cc(-c2ccnc3[nH]c(-c4cccc(CN(C)C)c4)cc23)c(-c2ccc(NC(=O)N(C)C)cc2)n1
In short: as §1

[11] = compound: CN(C)CC(=O)Nc1ccc2[nH]c(=O)c3ccccc3c2c1
In short: as §1

rosiglitazone = compound: CN(CCOC1=CC=C(C=C1)C[C@H]2C(=O)NC(=O)S2)C3=CC=CC=N3 (racemic) [rosiglitazone]
In short: as §1

[12] = compound: CN1C2=C(C3=C1C(=O)N(N=C3)CC4=CC(=CC=C4)N)SC(=C2)S(=O)C
In short: as §1

[13] = compound: CN1CCC(CNc2ccc3ncc(-c4cccc(OC(F)(F)F)c4)n3n2)CC1
In short: as §1

UniProt Q8IWZ8, sequence (Q8IWZ8 whole entry, looked up): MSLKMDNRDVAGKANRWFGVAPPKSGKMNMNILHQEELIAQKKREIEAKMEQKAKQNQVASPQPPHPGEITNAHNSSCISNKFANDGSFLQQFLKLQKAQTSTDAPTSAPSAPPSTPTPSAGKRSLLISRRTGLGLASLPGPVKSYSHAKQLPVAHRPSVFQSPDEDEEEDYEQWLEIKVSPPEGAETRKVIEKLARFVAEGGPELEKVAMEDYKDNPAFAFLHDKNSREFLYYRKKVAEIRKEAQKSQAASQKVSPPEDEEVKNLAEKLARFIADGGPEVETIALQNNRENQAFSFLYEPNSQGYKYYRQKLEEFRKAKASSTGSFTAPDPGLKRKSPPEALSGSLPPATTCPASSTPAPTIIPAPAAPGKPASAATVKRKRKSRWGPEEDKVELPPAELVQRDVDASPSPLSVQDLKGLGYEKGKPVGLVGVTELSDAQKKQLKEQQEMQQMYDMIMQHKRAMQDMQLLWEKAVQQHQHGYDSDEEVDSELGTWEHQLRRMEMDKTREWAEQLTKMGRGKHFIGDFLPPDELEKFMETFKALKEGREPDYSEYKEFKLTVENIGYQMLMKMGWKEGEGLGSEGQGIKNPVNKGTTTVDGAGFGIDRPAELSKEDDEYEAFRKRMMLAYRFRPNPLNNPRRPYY
UniProt P63165, sequence (P63165 whole entry, looked up): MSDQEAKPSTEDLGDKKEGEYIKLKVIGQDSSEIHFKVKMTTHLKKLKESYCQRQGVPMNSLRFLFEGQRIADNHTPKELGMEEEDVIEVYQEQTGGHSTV
UniProt Q16385, sequence (Q16385 whole entry, looked up): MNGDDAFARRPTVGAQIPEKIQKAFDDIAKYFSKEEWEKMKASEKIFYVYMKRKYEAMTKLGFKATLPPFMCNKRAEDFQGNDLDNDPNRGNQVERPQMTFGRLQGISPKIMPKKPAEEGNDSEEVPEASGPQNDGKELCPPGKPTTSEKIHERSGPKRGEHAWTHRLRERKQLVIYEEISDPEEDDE
UniProt Q9NYB0, sequence (Q9NYB0 whole entry, looked up): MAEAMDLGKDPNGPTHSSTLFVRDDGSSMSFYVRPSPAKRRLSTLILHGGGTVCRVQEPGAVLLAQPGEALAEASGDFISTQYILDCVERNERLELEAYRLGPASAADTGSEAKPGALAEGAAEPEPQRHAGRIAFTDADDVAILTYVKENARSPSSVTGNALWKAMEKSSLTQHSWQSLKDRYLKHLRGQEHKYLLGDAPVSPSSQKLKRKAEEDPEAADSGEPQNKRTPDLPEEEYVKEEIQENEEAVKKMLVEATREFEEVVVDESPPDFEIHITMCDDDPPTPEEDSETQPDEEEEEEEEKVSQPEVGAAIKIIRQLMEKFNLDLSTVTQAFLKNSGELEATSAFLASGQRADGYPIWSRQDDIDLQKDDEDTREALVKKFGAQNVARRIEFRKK
UniProt Q9UP52, sequence (Q9UP52 whole entry, looked up): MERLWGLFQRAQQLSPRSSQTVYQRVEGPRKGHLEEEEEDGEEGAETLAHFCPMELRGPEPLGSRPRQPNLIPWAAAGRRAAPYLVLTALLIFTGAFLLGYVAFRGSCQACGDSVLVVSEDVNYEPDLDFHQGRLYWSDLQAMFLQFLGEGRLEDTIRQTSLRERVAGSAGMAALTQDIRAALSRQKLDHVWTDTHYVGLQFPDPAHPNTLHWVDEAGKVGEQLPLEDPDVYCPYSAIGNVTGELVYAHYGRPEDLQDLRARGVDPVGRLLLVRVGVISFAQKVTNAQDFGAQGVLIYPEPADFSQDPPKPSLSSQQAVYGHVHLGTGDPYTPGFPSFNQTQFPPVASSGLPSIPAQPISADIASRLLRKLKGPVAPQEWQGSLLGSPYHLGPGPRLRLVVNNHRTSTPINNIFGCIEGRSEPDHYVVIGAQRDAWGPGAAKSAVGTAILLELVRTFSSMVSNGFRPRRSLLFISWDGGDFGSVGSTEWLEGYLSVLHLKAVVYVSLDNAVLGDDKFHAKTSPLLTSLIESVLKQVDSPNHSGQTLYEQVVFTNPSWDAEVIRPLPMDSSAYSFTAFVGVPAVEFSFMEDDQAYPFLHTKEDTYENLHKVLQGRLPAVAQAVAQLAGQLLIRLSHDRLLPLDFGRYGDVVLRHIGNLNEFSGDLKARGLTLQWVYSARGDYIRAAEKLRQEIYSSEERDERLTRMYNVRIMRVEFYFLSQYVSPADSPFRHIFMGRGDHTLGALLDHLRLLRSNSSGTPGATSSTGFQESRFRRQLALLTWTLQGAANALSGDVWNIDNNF
UniProt Q8NEW0, sequence (Q8NEW0 whole entry, looked up): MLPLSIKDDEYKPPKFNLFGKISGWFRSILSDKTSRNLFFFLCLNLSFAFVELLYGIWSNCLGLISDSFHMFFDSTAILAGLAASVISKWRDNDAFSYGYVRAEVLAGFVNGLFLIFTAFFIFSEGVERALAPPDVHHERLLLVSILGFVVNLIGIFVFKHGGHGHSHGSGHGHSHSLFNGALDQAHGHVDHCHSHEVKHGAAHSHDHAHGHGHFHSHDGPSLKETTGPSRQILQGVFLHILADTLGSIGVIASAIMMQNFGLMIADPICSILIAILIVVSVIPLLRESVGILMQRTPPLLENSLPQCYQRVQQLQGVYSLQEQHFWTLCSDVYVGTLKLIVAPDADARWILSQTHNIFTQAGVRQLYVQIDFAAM
UniProt O14975, sequence (O14975 whole entry, looked up): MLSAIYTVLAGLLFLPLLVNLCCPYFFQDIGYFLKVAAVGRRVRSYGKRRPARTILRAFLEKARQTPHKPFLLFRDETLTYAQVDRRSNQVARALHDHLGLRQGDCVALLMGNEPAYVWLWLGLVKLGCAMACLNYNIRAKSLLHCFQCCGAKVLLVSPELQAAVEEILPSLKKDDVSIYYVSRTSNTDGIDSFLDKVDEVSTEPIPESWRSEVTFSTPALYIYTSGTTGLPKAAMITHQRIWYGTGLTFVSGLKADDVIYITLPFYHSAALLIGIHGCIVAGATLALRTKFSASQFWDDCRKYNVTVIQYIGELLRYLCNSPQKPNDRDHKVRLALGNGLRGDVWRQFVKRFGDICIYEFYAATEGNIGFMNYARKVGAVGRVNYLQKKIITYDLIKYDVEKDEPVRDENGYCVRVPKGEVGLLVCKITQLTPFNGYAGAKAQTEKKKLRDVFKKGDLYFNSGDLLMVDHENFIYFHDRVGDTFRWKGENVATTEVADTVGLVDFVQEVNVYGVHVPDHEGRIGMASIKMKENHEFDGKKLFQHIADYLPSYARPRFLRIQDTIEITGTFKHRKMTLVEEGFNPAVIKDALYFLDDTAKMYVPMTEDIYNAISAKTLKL
UniProt Q8WU79, sequence (Q8WU79 whole entry, looked up): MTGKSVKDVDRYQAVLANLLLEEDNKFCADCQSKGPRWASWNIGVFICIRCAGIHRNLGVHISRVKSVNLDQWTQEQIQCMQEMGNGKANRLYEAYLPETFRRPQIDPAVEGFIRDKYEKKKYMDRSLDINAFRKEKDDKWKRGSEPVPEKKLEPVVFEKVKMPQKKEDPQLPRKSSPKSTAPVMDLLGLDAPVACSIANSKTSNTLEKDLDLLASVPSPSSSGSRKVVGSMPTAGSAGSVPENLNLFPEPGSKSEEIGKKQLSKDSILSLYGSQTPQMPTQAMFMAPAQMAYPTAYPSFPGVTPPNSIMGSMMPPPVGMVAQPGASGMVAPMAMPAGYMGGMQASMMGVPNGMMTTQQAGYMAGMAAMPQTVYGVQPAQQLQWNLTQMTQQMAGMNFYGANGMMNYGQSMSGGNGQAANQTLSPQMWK

| Target | log2 fold change [1] | log2 fold change [2] | log2 fold change [3] | log2 fold change [4] | log2 fold change (Nexturastat A) | log2 fold change (vemurafenib) | log2 fold change [5] | log2 fold change [6] | log2 fold change (givinostat) | log2 fold change (barasertib) | log2 fold change [7] | log2 fold change (volasertib) | log2 fold change [8] | log2 fold change (epoxomicin) | log2 fold change [9] | log2 fold change [10] | log2 fold change [11] | log2 fold change (rosiglitazone) | log2 fold change [12] | log2 fold change [13] |
| --- | --- | --- | --- | --- | --- | --- | --- | --- | --- | --- | --- | --- | --- | --- | --- | --- | --- | --- | --- | --- |
| SUMO1 (UniProt P63165) | -0.064 | -0.045 | 0.4 | 0.024 | -0.142 | -0.051 | 0.657 (active) | -0.071 | -0.172 | -0.055 | 0.034 | -0.035 | -0.046 | -0.011 | 0.088 | 0.015 | 0.021 | 0.002 | 0.038 | 0.007 |
| SLIRP (UniProt Q9GZT3) | 0.175 | 0.008 | -0.035 | 0.039 | 0.286 | 0.028 | -0.031 | 0.214 | 0.113 | 0.019 | 0.05 | 0.343 | -0.093 | 0.302 | 0.015 | 0.02 | 0.08 | 0.058 | 0.092 | 0.06 |
| TERF2IP (UniProt Q9NYB0) | -0.023 | -0.012 | 0.02 | 0.013 | 0.057 | 0.184 | 0.001 | -0.017 | -0.009 | 0.021 | -0.038 | -0.205 | 0.001 | 0.081 | 0.02 | 0.01 | 0.045 | 0.016 | 0.026 | -0.039 |
| SLC30A7 (UniProt Q8NEW0) | -0.03 | 0.003 | 0.03 | -0.072 | -0.108 | 0.072 | -0.019 | -0.148 | 0.081 | 0.032 | 0.016 | -0.074 | -0.041 | -0.034 | -0.007 | 0.032 | 0.014 | 0.053 | -0.05 | 0.091 |
| TFR2 (UniProt Q9UP52) | 0.012 | -0.018 | -0.012 | -0.036 | -0.031 | -0.018 | -0.003 | -0.029 | -0.083 | 0.01 | -0.483 (active) | -0.382 (active) | -0.045 | 0.01 | 0.037 | 0.038 | -0.035 | -0.007 | -0.003 | -0.22 |
| SSX2 (UniProt Q16385) | 0.021 | -0.013 | 0.011 | 0.073 | -0.254 (active) | 0.046 | 0.035 | -0.016 | -0.099 | 0.018 | -0.046 | -0.102 | 0.071 | 0.131 | 0.007 | -0.036 | 0.007 | 0.045 | -0.06 | 0.021 |
| SMAP2 (UniProt Q8WU79) | -0.033 | -0.063 | 0.016 | -0.054 | 0.029 | 0.058 | 0.055 | 0.043 | 0.04 | 0.052 | -0.054 | -0.3 (active) | 0.131 | 0.056 | -0.015 | -0.009 | 0.008 | 0.073 | -0.021 | 0.015 |
| SLC27A2 (UniProt O14975) | 0.099 | -0.042 | -0.032 | -0.032 | -0.013 | 0.029 | 0.073 | 0.008 | -0.004 | 0 | -0.094 | -0.408 (active) | 0 | -0.05 | 0.277 (active) | -0.064 | 0.016 | -0.032 | -0.092 | 0.313 (active) |
| SUGP1 (UniProt Q8IWZ8) | -0.006 | -0.021 | 0.033 | 0.065 | 0.056 | 0.121 | 0.096 | -0.001 | 0.095 | 0.068 | -0.155 | -0.341 (active) | 0.056 | 0.062 | -0.102 | -0.007 | 0.021 | 0.042 | -0.028 | -0.081 |
